Results published in the supplement of paper PMC6555819.

Columns and labels:
Experiment in all cases: PBM binding z-score (relative to random genomic background probes); higher = stronger binding; sequences stand for … in GC…GCGATTGACAGCGTAGAATGAAGG
[1] = tested on: LXRa:RXRa (NR concentration 270 nM, RXRa partner concentration 90 nM)
In short: (§1)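 Custom Agilent 4×180K protein-binding microarrays carried double-stranded probes. Their 34-nt variable regions held direct-repeat seeds, single-nucleotide variants, half-site ablations and random human genomic background sequences. Arrays were incubated 1 h with ligand-free nuclear receptor dimers in PBS pH 7.4, 2% milk, 0.02% Triton X-100, 1 mM DTT, 0.2 mg/mL BSA and 0.4 mg/ml salmon testes DNA. Antibodies against each partner (one per run) detected binding, and scanned fluorescence was regression-normalized. Binding z-scores use random background probes as reference.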

[2] = tested on: LXRa homodimer (NR concentration 270 nM)
In short: as §1

[3] = tested on: LXRb homodimer (NR concentration 270 nM)
In short: as §1

[4] = tested on: PPARg:RXRa (NR concentration 180 nM, RXRa partner concentration 90 nM)
In short: as §1

[5] = tested on: PPARg:RXRa 270nM:90nM, anti-RXR (NR concentration 270 nM, RXRa partner concentration 90 nM)
In short: as §1

[6] = tested on: PPARg:RXRa 30nM:10nM, anti-RXR (NR concentration 30 nM, RXRa partner concentration 10 nM)
In short: as §1

[7] = tested on: PPARg:RXRa 90nM:30nM, anti-RXR (NR concentration 90 nM, RXRa partner concentration 30 nM)
In short: as §1

[8] = tested on: PPARg:RXRa DBDmut IVT, anti-RXR (DBD mutation: RXRa K156A/R161A, NR concentration 270 nM, RXRa partner concentration 90 nM)
In short: as §1

Row | Sequence | PBM binding z-score [1] | PBM binding z-score [2] | PBM binding z-score [3] | PBM binding z-score [4] | PBM binding z-score [5] | PBM binding z-score [6] | PBM binding z-score [7] | PBM binding z-score [8]
1 | CGTCCAAGGTTAAGGTCAGTGAAAGAGACTCGAA | 3.28 | 0.367 | -0.224 | 2.06 | 2.6 | 0.541 | 1.49 | 1.47
2 | CGCACTAGGTCATCCAGGACAGTGAATACATTGA | 2.83 | 0.736 | 0.107 | 7.36 | 6.27 | 3.65 | 5.62 | 7.71
3 | CGAACTAGGTCATTGACAGGACAGTGGATAGTAA | 2.74 | 0.471 | 0.232 | 7.3 | 6.07 | 3.68 | 5.3 | 8.44
4 | CCAACTAGGTCAAAGGACAGTGAAAGGCGACGTA | 2.56 | 0.453 | 0.227 | 9.64 | 8.24 | 6.76 | 8.84 | 7.57
5 | TAGCCTAGGTCATGCGGGACAGTATAGTGTCGGC | 2.99 | 0.386 | -0.0861 | 2.48 | 2.57 | 0.321 | 1.17 | 1.71
6 | GCTGCTAGGTCAACTGATGGCCAGCTAAAGCTCG | 2.54 | -0.17 | -0.174 | 2.45 | 3.01 | 0.617 | 2.13 | 4.28
7 | AGTCAAAGTTCAGGACGAGGTAACGTTAAGCACG | 3.74 | 1.1 | 0.0351 | 4.29 | 4.64 | 2.03 | 3.86 | -0.183
8 | CCGACTGGGGCAAGGTCACCATAACGCACAGCCA | 2.82 | 0.471 | -0.792 | 4.78 | 4.63 | 2.12 | 3.78 | 3.03
9 | GGAACGAGGTCAAGTTGATAGCAGAGTTTGATGG | 6.21 | 2.03 | 2.13 | 7.7 | 6.96 | 4.31 | 6.52 | 6.19
10 | CGAACTAGGTCATCCAGGACCGTGAATACATTGA | 2.19 | 0.428 | -0.349 | 7.13 | 6.1 | 3.53 | 5.78 | 8.24
11 | AATACAGGGTCACGAGGCCAGAGTAGGTACGAAT | 6 | 1.22 | 0.897 | 8.68 | 7.43 | 4.39 | 6.65 | 3.9
12 | CGAACTAGGTCAAAGGACATTGAAAGGCGACGTA | 2.7 | 0.172 | -0.137 | 10.8 | 8.84 | 9.04 | 10.6 | 8.06
13 | AGAATGAGGTCAAGATCAGGGAAACAGAATACAT | 5.9 | 0.974 | 1.7 | 7.59 | 6.96 | 4.75 | 6.74 | 5.82
14 | TGTATGAGGTTAAAGATCAGGGAACGTGGCGTCG | 3.09 | 0.262 | 1.41 | 4.1 | 5.21 | 3 | 4.93 | 0.702
15 | CCTGCTAGGTCATGGTCAGCGAATCTACAGTATG | 2.19 | -0.0156 | -0.255 | 2.7 | 2.69 | 0.687 | 1.77 | 4.64
16 | AGTCAAAGTGCATCTAGGTAACGTAAGATATGCT | 0.188 | -0.289 | -0.415 | 2 | 2.08 | 0.727 | 1.47 | 0.592
17 | AACGAAAGGTCGAAGGTGAGTATACCCACCCGAA | 3.94 | 0.129 | 0.37 | 4.7 | 4.9 | 2.35 | 3.92 | 0.349
18 | GCTTAAGGGTCAAAGGTTATAGCATGAATAGAAT | 6.57 | 1.93 | 1.36 | 11.7 | 9.09 | 8.73 | 9.85 | 3.81
19 | TTGCCAAGGTGAAAGGTCGTTGATGCACGCCTTG | 3.11 | -0.0355 | -0.723 | 8.02 | 7.51 | 6.32 | 8.1 | 1.69
20 | CGAACAAGGTCATTGACAGGACAGTGAATAGTAA | 5.4 | 1.2 | 1.12 | 5.6 | 5.66 | 2.36 | 4.75 | 4.08
21 | AGTCAAACTTCAGGACGAGGTAACGTAAAGCACG | -0.137 | -0.0988 | -0.504 | 0.919 | -0.132 | 0.281 | -0.00758 | -0.522
22 | CGTCAAAGGTCAGAGAGGTCAGTGAATGCCGAGT | 6.59 | 4.99 | 1.76 | 7.66 | 7.15 | 4.06 | 6.28 | 4.14
23 | TTACCAAGGTCAAGGTCGTTGATCCCTCTGTAGA | 5.51 | 3.05 | 1.11 | 6.32 | 6.38 | 3.44 | 5.46 | 3.67
24 | AAAACAGGGTCATCGTAGGCCAGAGTACGCACAG | 6.26 | 0.569 | 1.32 | 7.65 | 6.86 | 4.1 | 5.89 | 4.38
25 | GATACGGGGTCAAGGCCAGAGTACGCGTATTGAT | 6.02 | 0.0824 | 0.667 | 8.92 | 8.33 | 5.85 | 7.78 | 4.87
26 | CGTCAAAGGTCAGCAGGTCAGTGAAAGCGACGTG | 6.48 | 2.22 | 1.28 | 8.46 | 7.84 | 4.46 | 7.02 | 4.94
27 | CCTTACGGGTCACGAGGTCATAGCACGACGAGCG | 5.89 | 2.73 | 0.62 | 8.56 | 7.55 | 4.61 | 6.67 | 4.66
28 | AATACGGGGTCACTAGGCCAGAGTAGGTACGAAT | 6.53 | 2 | 2.47 |  | 8.44 | 5.78 | 7.95 | 5.43
29 | TCTGCTAGGTCATCGATGGTCAGCTAATCTGCTA | 3.21 | -0.333 | -0.256 | 1.74 | 3.32 | 1.82 | 2.45 | 3.54
